Experimental data: PubChem BioAssay AID504332 (National Center for Advancing Translational Sciences (NCATS), 2011)
The whole screen tested about 350,000 compounds, of which about 31,000 (8.9%) were called active. Another 15% or so got no clear call; they are omitted. The entries come from a sample that favours actives as a whole. Where a call stands in place of a potency, no number is given. A number with no mark means an inactive call. Calls come from the whole dose curve; as a rule, active = well fitted inhibition curve with a large enough effect; inconclusive = small, poorly fitted or top-dose-only effect; inactive = no such curve, though single readings can be large or run the other way.

molecular target: Histone-lysine N-methyltransferase EHMT2 (Homo sapiens) (UniProt Q96KQ7); test: qHTS Assay for Inhibitors of Histone Lysine Methyltransferase G9a; conditions: G9a H3K9 monomethylation, AlphaScreen, 2 h; series mostly up to 59 µM; note: nearly all actives have a fitted effect of over 75% in size
Sequence (Q96KQ7 913-1193 limits assumed): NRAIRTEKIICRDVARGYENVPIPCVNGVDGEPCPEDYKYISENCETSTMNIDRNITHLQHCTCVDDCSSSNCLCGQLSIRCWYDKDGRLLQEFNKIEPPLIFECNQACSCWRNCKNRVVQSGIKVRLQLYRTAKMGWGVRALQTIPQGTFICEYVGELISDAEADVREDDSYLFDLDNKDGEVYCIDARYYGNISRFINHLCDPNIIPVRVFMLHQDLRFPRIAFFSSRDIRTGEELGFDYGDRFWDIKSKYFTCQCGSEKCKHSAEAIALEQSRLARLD
How it was run: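 Quantitative HTS format: methyltransferase activity on a biotin-tagged H3K9 peptide is measured by AlphaScreen, using a rabbit anti-monomethyl-H3K9 antibody with streptavidin donor and anti-IgG acceptor beads. Final levels are 20 nM enzyme, 500 nM peptide, 20 uM SAM; 2 h RT.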
Potency is the fitted concentration of half-maximal effect.

Row | SMILES | Potency | activity, negative = inhibition
1 | CCCc1cc(=O)[nH]c(SCC(=O)Nc2sc3c(c2C#N)CCCC3)n1 | inactive | 
2 | CCC(=O)N1CCc2cc(Br)cc(S(=O)(=O)NCc3ccc(Cl)cc3)c21 | inactive | 
3 | CCCCN(CC)C(=O)c1c[nH]c2ccc(S(=O)(=O)Nc3cccc(OC)c3)cc2c1=O | inactive | 
4 | Cc1cc2nc(-c3ccc(NC(=O)c4cc5ccccc5o4)cc3)oc2cc1C | inactive | 
5 | COc1cccc(CNCCc2c[nH]c3ccccc23)c1OCc1ccccc1F | 44.7 µM (active) | 
6 | CCCCOc1ccc(NC(=O)c2cc3c(n(-c4ccc(Cl)cc4)c2=O)CCCC3=O)cc1 | inactive | 
7 | N#Cc1cccc(OC(=O)c2ccc3c(=O)n4c(nc3c2)CCC4)c1 |  | -1.34% [at 0.501 µM]
8 | NS(=O)(=O)c1ccc(CCNC(=O)CCCCCn2c(=O)[nH]c3ccccc3c2=O)cc1 | inactive | 
9 | O=C(N/N=C/c1cc([N+](=O)[O-])ccc1O)/C(=C\c1cccs1)NC(=O)c1ccccc1 | inactive | 
10 | O=C(c1ccc(Cl)cc1)n1nc(-c2cccnc2)nc1NCc1ccc(F)cc1 | inactive | 
11 | O=C(NCCC1CCCCN1S(=O)(=O)c1ccccc1)C(=O)NCC1CCCO1 (configuration not stated) |  | 10.2% [at 0.501 µM]
12 | COc1ccc(C2CC(=O)NC(=O)C2)cc1 | inactive | 
13 | COc1ccc(NC(=O)CN(C)C(=O)Cc2coc3cc(C)c(C)cc23)cc1 | 50.1 µM (active) | 
14 | Cc1ccc(-c2nn(CCC(=O)Nc3ccc(OC(F)(F)F)cc3)c(=O)c3ccccc23)cc1 | inactive | 
15 | C=CCn1c(-c2ccccc2OCC)n[nH]c1=S | 7.08 µM (active) | 
16 | CCNC(=S)NNC(=O)c1ccc2ncccc2c1 | inactive | 
17 | COc1ccccc1OCCNC(=O)c1cc([N+](=O)[O-])cc([N+](=O)[O-])c1 | inactive | 
18 | Cc1csc(NC(=O)C2=COCCO2)n1 | inactive | 
19 | Cc1ccc(-c2nn(-c3ccccc3)cc2C(=O)NCCCN2CCCC2=O)cc1 | inactive | 
20 | O=C1Nc2c(Br)cc(Br)cc2C1(O)N1CCOCC1 (configuration not stated) |  | 5.27% [at 12.7 µM]
21 | Cc1ccc(/C=C2\SC(=S)N(CCC(=O)Nc3ccc(O)cc3)C2=O)cc1 |  | 9.57% [at 102 µM]
22 | Cc1cc(C(=O)COc2ccc(Br)cc2F)c(C)n1C1CC1 | inactive | 
23 | COc1ccc(CC(=O)NC2CCSc3ccccc32)cc1OC (configuration not stated) |  | -4.72% [at 102 µM]
24 | C=CCc1c(C)nc2cc(-c3ccccc3)[nH]n2c1=O | inactive | 
25 | COCCNC(=O)c1ccc(S(=O)(=O)c2ccc(Cl)cc2)c(NC(C)=O)c1 |  | -9.66% [at 102 µM]

Row | SMILES | Potency | activity, negative = inhibition
26 | COc1ccc(NC(=S)Nc2ccc(S(N)(=O)=O)cc2)c(C)c1 | inactive | 
27 | CCOC(=O)C1=C(CN2CCc3ccccc32)NC(=O)NC1c1cccc([N+](=O)[O-])c1 (configuration not stated) | 39.8 µM (active) | 
28 | CCOc1ccccc1-c1cc(C(=O)N2CCOCC2)c2ccccc2n1 | inactive | 
29 | Cc1ccc([N+](=O)[O-])c(OCCCNCC(C)O)c1 (configuration not stated) | 12.6 µM (active) | 
30 | Cc1ccccc1NC(=O)Cn1cc(C(=O)c2cccs2)c2ccccc21 | inactive | 
31 | Cc1cc(NC(=O)COc2ccccc2C#N)no1 | inactive | 
32 | CCn1c2ccccc2c2cc(NC(=O)COc3ccc(C)cc3C)ccc21 | inactive | 
33 | O=C(CSC(=S)N1CCOCC1)c1ccccc1 | 7.08 µM (active) | 
34 | CCOc1ccc(NC(=O)CCC(=O)N2CC(C)Oc3ccc(C)cc32)cc1 (configuration not stated) | inactive | 
35 | Cc1ccc([N+](=O)[O-])cc1S(=O)(=O)N1CCCN(C)CC1 | 56.2 µM (active) | 
36 | Cc1ccc(S(=O)(=O)NCc2nc3nc(C)cc(C)n3n2)cc1 | inactive | 
37 | COc1ccc(COC(=O)c2ccc(Cl)c(S(=O)(=O)N3CCOCC3)c2)cc1F |  | 18.9% [at 102 µM]
38 | CCOC(=O)C1(Cc2ccccc2C)CCCN(C(=O)CCc2c(C)noc2C)C1 (configuration not stated) | inactive | 
39 | Cc1cccc(N2CCN(C(=O)CCn3c(=O)c4cccn4c4cccnc43)CC2C)c1 (configuration not stated) | inactive | 
40 | O=C(CSc1nnc(-c2cccs2)n1-c1ccccc1)NCc1ccco1 |  | -5.59% [at 12.7 µM]
41 | CC1CCN(C(=S)c2ccc(-c3ccc(Cl)cc3Cl)o2)CC1 | 8.91 µM (active) | 
42 | Cc1cccc(C(=O)N2CCCC(Nc3ccc(C(C)C)cc3)C2)n1 (configuration not stated) | 56.2 µM (active) | 
43 | Cc1cc(=O)[nH]c(SCc2cc(Cl)ccc2OC(F)F)n1 | inactive | 
44 | CN(C)S(=O)(=O)c1cccc(NC(=O)Cc2ccsc2)c1 |  | -2.27% [at 102 µM]
45 | Nc1nnnn1/N=C/c1cc([N+](=O)[O-])ccc1O | inactive | 
46 | COc1ccc(-c2cn3ccc(C)cc3n2)cc1 |  | -10% [at 102 µM]
47 | COc1cc(Nc2nc3ccc(Cl)cc3n3cnnc23)cc(OC)c1OC | inactive | 
48 | O=C(NCc1ccc2c(c1)CCN2C(=O)c1ccccc1)c1ccccc1 | inactive | 
49 | Cc1ccc(-c2nc3ccccn3c2Nc2c(C)cccc2C)o1 | 12.6 µM (active) | 
50 | OCC(CO)NC1C[C@](O)(CO)[C@@H](O)[C@H](O)[C@H]1O (some centres not stated) | inactive | 

Row | SMILES | Potency | activity, negative = inhibition
51 | Cc1occc1C(=O)NC1CCCN(Cc2ccc(CC(C)C)cc2)C1 (configuration not stated) | inactive | 
52 | CCOc1ccc(S(=O)(=O)c2cn(Cc3ccccc3)c3ccc(OCC)cc3c2=O)cc1 | inactive | 
53 | C=CCC1=C/C(=C\c2c(N)n3nc(CC(=O)N4CCOCC4)sc3nc2=O)C=C(OC)C1=O |  | -45.8% [at 102 µM]
54 | O=C(/C=C/c1ccccc1[N+](=O)[O-])NCC1CCCO1 (configuration not stated) | inactive | 
55 | Cc1ccnc(NC(=O)CCC(=O)N(CC(=O)NCCc2ccccc2)Cc2cccs2)c1 | inactive | 
56 | NC(=O)CSc1nc2c(oc3ccccc32)c(=O)n1Cc1ccccc1 | inactive | 
57 | CS(=O)(=O)c1sc2nc(-c3ccccc3)cc(-c3ccccc3)c2c1N | inactive | 
58 | CC(C)(C)OC(=O)N1CCC(c2c(C(=O)NCc3ccccn3)cnn2-c2ccc(F)cc2)CC1 | inactive | 
59 | COc1ccc(NC(=O)Cn2c(=O)n(CCC(C)C)c(=O)c3cccnc32)cc1Cl | inactive | 
60 | Cc1cccc(NC(=O)c2ccc(COc3ccccc3[N+](=O)[O-])o2)n1 | inactive | 
61 | Cc1[nH]n(-c2ccccc2)c(=O)c1N=Nc1ccccc1C(=O)N1CCCCC1 | inactive | 
62 | O=S(=O)(NCCc1ccc(Cl)cc1)c1cccs1 | inactive | 
63 | Cc1cc(C2=NNC(=Nc3ccc(S(=O)(=O)N4CCOCC4)cc3)SC2)c(C)n1CC1CCCO1 (configuration not stated) | 7.94 µM (active) | 
64 | O=C(/C=C\NCC(=O)c1ccccc1)c1ccccc1 | 6.31 µM (active) | 
65 | CCCCN(CC)CCCNC(=O)c1nn(C)c2c1CSc1ccccc1-2 | inactive | 
66 | Cc1cccc(NC(=O)c2ccc3nsnc3c2)c1C | inactive | 
67 | COC(=O)C(C)Sc1nc2c(c(=O)n(C)c(=O)n2C)n1Cc1cccc(C)c1 (configuration not stated) | 20 µM (active) | 
68 | CC(=O)Nc1cccc(/C(C)=N/NC(=O)c2ccccc2Cl)c1 | inactive | 
69 | COc1ccc(/C=C/C(=O)c2ccc(OC)cc2O)cc1 |  | -16.7% [at 102 µM]
70 | COC(=O)c1ccc(NC(=O)CSc2nnc(Cc3cccn3C)n2-c2ccc(F)cc2)cc1 | 44.7 µM (active) | 
71 | COc1ccc(C(=O)NCC(c2ccc(N(C)C)cc2)N2CCc3ccccc32)c(OC)c1 (configuration not stated) | inactive | 
72 | O=C(CSc1ccc(-c2ccc(F)cc2)nn1)Nc1ccc2c(c1)OCCO2 |  | -8.82% [at 102 µM]
73 | Cc1cccc(C)c1OCC(=O)NC(Cc1c[nH]c2ccccc12)C(=O)O (configuration not stated) | inactive | 
74 | Cc1cc(C)c(NC(=O)CSc2nc3nccnc3c(=O)n2CCc2c[nH]c3ccccc23)c(C)c1 | inactive | 
75 | Cc1cc(C)c2nc(-c3ccco3)cc(C(=O)O)c2c1 | 10 µM (active) | 

Row | SMILES | Potency | activity, negative = inhibition
76 | Oc1ccc(-c2[nH]ncc2-c2nc3ccccc3s2)c(O)c1 | inactive | 
77 | O=C(O)c1cc(S(=O)(=O)N(Cc2ccccc2)c2cccc(C(F)(F)F)c2)ccc1Cl | inactive | 
78 | CCC(NC(=O)C1CCCC1)c1ccc(C)cc1 (configuration not stated) | inactive | 
79 | CCOC(=O)c1c(NC(=S)NC(=O)/C=C/c2cccs2)sc(C)c1C | inactive | 
80 | O=C1/C(=C/c2cccs2)CCc2ccccc21 | inactive | 
81 | CCOc1c(CNCc2ccc(C(=O)O)cc2)cccc1OC | inactive | 
82 | CCn1nc(NC(=O)c2ccco2)c2cc3ccc(C)cc3nc21 | 50.1 µM (active) | 
83 | CCc1ccc2c(c1)C(c1ccc([N+](=O)[O-])cc1)=NNC(c1ccccc1)=N2 | inactive | 
84 | O=C(CCc1nc(CN2CCN(S(=O)(=O)c3ccc(Cl)cc3)CC2)no1)N1CCCCC1 | inactive | 
85 | CCC(=O)Nc1ccc(-c2ccc(N3CCCCC3)nn2)cc1 | inactive | 
86 | CC(=O)N/C(=C\c1ccccc1)C(=O)OC(C)C(=O)N(C)c1ccccc1 (configuration not stated) | inactive | 
87 | Cc1ccc(-c2nc3cccc(C)n3c2Nc2ccc3c(c2)OCCO3)cc1 | 12.6 µM (active) | 
88 | CC(C)CC(=O)NCC(c1ccc2c(c1)OCO2)N1CCN(c2ccc(F)cc2)CC1 (configuration not stated) | inactive | 
89 | COc1ccc(Br)cc1/C=N/n1c(C)nnc1C | inactive | 
90 | COc1ccc(-n2c(=O)c3ccccc3n(Cc3ccccc3Cl)c2=O)cc1 | inactive | 
91 | COC(=O)c1scc(-c2ccc(C)cc2)c1S(=O)(=O)Nc1cc(Cl)c(OC)cc1OC | inactive | 
92 | CC(C#N)(NC(=O)CN1CCN(S(=O)(=O)c2cc(C(F)(F)F)ccc2Cl)CC1)C1CC1 (configuration not stated) | inactive | 
93 | CN(C(=O)COC(=O)c1cc(-c2ccco2)nc2ccccc12)C1CCS(=O)(=O)C1 (configuration not stated) | 2.51 µM (active) | 
94 | O=C(NC(=S)Nc1ccc2oc(=O)ccc2c1)c1ccc(-c2cccc(Cl)c2Cl)o1 | 10 µM (active) | 
95 | CC1CN(CCCOc2ccccc2-c2ccccc2)CC(C)O1 (configuration not stated) | 8.91 µM (active) | 
96 | O=C(Nc1cccc2cccnc12)c1cccc(Cl)c1 | inactive | 
97 | CCOc1ccc(NC(=O)COc2ccc(C(=O)N3CCC(C(N)=O)CC3)cc2OC)cc1 |  | 4.45% [at 0.501 µM]
